Screening results: PubChem, National Center for Advancing Translational Sciences (NCATS)
Tau fluor cs – counter-screen for tau fibril formation inhibitors | tau K18 P301L Alexa594 fluorescence, heparin fibrillization | Potency, µM (top dose mostly 57.7 µM), for the others: at the highest dose activity change, negative = decrease | 280,000 compounds, 0.93% hits | AID 1463; further: nearly all actives have a fitted effect of over 55% in size
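Human K18 P301L tau (15 uM unlabeled plus 0.24 uM Alexa 594-labeled, final) in 100 mM sodium acetate pH 7 was mixed with compound and 20 uM heparin and incubated 6 hr at 37 C.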
Tau fibril ThT – blocks human tau fibril formation measured by thioflavin T; recombinant tau K18 P301L (four-repeat tau fragment), heparin-induced fibrillization, ThT fluorescence; 270,000 compounds, 2.1% hits; Potency, µM (titrated, usually from 57.4 µM), for the others: at the highest dose activity, negative = inhibition, most hits filed as inhibitors; AID 1460; P10636; further: nearly all actives have a fitted effect of over 55% in size
Target sequence (P10636 561-689 P618L limits assumed): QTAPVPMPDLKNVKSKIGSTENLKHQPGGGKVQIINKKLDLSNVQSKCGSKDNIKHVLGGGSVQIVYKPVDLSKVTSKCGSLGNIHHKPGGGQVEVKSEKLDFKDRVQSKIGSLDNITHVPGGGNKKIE
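Tau K18 P301L fragment (15 uM unlabeled plus 0.24 uM Alexa 594-labeled) in 100 mM sodium acetate pH 7 with compound, fibrillization induced by 20 uM heparin for 6 hr at 37 C. Thioflavin T (30 uM) added, fluorescence read after 1 hr (ex 450, em 510 nm).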
Tau fibril FP – blocks human tau fibril formation measured by polarization; Potency, µM (titrated, usually from 57.7 µM), inactives show top-dose activity, negative = inhibition, hits mostly inhibitors; P10636; K18 P301L tau heparin fibrillization, Alexa594 FP, 6 h; 280,000 compounds, 0.39% hits; further: nearly all actives have a fitted effect of over 55% in size
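Compound effects on tau fibrillization are measured by Alexa 594 fluorescence polarization (ex 555, em 632 nm). K18 P301L tau is used at 15 uM with 0.24 uM labeled tracer, and 20 uM heparin induces aggregation over 6 hr at 37 C.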
TR SRC2 fluor cs – Texas Red fluorescence interference in TRb-SRC2 counter-screen; TRb/SRC2 Texas Red total fluorescence interference; Potency, µM (doses to about 106 µM), without a hit: at the top dose fluorescence change, negative = quenching; 280,000 compounds, 0.29% hits; AID 1479; active means well fitted curve in either direction with a large enough effect; inconclusive means small, poorly fitted or top-dose-only effect
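Human TRβ ligand-binding domain (0.6 uM) and Texas Red SRC2 peptide (20 nM) in Tris buffer with 1 uM T3 and 5% DMSO were incubated with pinned compound for 5 hr at ambient temperature. Total fluorescence was computed as S + 2P (555/632 nm).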
TRb SRC2 PPI – disrupts binding of human TR beta to SRC2 | TRbeta-SRC2 peptide binding, fluorescence polarization; receptor liganded with 1 µM T3 | P10828 | Potency, µM (titrated, usually from 106 µM), for the others: at the top dose activity change, negative = inhibition, most hits filed as inhibitors | 280,000 compounds, 0.065% hits | AID 1469;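 further: plate controls were bound peptide for no effect and peptide without receptor for full effect; nearly all actives have a fitted effect of over 50% in size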
Target sequence (P10828 whole entry, looked up): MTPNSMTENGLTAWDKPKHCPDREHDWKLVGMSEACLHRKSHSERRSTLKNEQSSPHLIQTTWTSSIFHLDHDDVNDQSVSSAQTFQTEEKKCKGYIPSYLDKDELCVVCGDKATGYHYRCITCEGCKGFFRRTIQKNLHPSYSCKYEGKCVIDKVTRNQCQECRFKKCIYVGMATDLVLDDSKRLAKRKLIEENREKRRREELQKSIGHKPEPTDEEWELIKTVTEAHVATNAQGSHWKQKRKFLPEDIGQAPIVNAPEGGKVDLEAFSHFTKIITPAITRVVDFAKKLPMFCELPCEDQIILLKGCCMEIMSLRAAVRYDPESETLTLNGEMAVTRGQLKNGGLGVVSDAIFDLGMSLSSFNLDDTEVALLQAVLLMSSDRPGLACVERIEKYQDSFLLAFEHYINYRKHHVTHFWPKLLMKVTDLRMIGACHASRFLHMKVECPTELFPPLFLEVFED
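Assay buffer: 20 mM Tris-HCl, 100 mM NaCl, 10% glycerol, 1 mM EDTA, 0.01% NP-40, 1 mM DTT, 1 uM T3, 5% DMSO; TRb LBD 0.6 uM, Texas Red SRC2 20 nM; FP after 5 hr.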
Starred values were filed as active, the others as inactive; ? = inconclusive; . = not tested or not shown; [ ] = another dose, or the depositor's remark. In the library only some 3% were active in any assay of this set; here they are far more common. Unless noted, the call rests on the fitted dose curve; in most records, active means well fitted curve in the direction sought with a large enough effect; inconclusive means small, poorly fitted or top-dose-only effect, or another doubt; inactive means no such curve, though single readings can be large; an effect the other way counts as inactive or inconclusive. Unless noted, on the % scale 0 is the no-effect control and ±100 the full control effect; potency means the concentration at half of the fitted maximal effect.

SMILES	Tau fluor cs	Tau fibril ThT	Tau fibril FP	TR SRC2 fluor cs	TRb SRC2 PPI
CCCc1ccc(/C=C2\C(=O)c3ccccc3C(O)=C2C(=O)OCC)cc1	?	31.6µM*	?	-5.7%	-1.9%
COC(=O)c1ccc2c(c1)C(C)(C)C(/C=C/c1ccc(O)cc1)=[N+]2C	?	12.6µM*	?	?	?
O=C(NCc1ccc(Cl)cc1)C1CCN(S(=O)(=O)Cc2ccccc2)CC1	-5.5%	-5.1%	2.4%	0.3%	-3.4%
CC(=O)Oc1c(C)cc(Cl)cc1C(=O)Nc1ccc([N+](=O)[O-])cc1Cl	?	2.82µM*	0.9%	-6.4%	-8.2%
COCCN=c1scc(-c2ccco2)n1/N=C/c1ccc(O)c(O)c1O	?	12.6µM*	25.1µM*	-18.8%	-0.5%
COc1ccc(-c2noc(-c3ccc(N4CCOCC4)c([N+](=O)[O-])c3)n2)cc1	-13.1%	1.8%	-5.7%	-4.2%	6.5%
COc1ccc(C(=O)N/N=C/C(C)c2ccccc2)cc1OC (stereo not given)	-5.2%	-6.6%	5.7%	4.7%	-13.6%
O=[N+]([O-])c1ccc(N2N=C(c3ccco3)CC2c2ccccc2)cc1 (stereo not given)	?	8.91µM*	?	7.0%	-4.1%
C/C(=N/N=C/c1ccc(N(C)C)cc1)c1ccccc1	?	8.91µM*	2.4%	-1.2%	-1.4%
COc1cc2c(cc1NS(=O)(=O)c1cccc(C#N)c1)n(C)c(=O)n2C	-8.3%	?	-10.1%	-1.0%	6.8%
CCC(C)N1C(=O)/C(=C/c2c(NCCCOC(C)C)nc3c(C)cccn3c2=O)SC1=S (stereo not given)	0.8%	?	25.1µM*	-1.5%	-0.2%
S=C(Nc1ccc2c(c1)OCO2)Nc1ccc2c(c1)OCO2	?	25.1µM*	?	-1.0%	-7.3%
CCCc1ccc(-c2ccc(C(=O)Oc3ccc(Br)cc3)cc2)nc1	-6.8%	-8.7%	-7.8%	0.0355µM*[quencher]	-27.1%[53 µM]
CC(=O)N(C1=C(N2CCOCC2)C(=O)c2ccccc2C1=O)c1ccc(C(=O)O)cc1	17.8µM*[quencher]	14.1µM*	?	-0.5%	1.5%
COc1ccc(NC(=O)C2CCN(S(=O)(=O)c3ccc4[nH]c5c(c4c3)CCCCC5)CC2)cc1	-28.3%	2.3%	-2.0%	-0.7%	2.1%
COC(=O)C1=C[C@@H](C(=O)OC)[C@@H]2C3=C(C(=O)C2(C)C)[C@H](c2ccccc2)[C@@H]2C(=O)N(c4ccccc4)C(=O)[C@@H]2[C@@H]3C1	.	.	.	-3.0%	2.9%
COc1ccc(/C=C(/Sc2nnc(-c3ccc(Cl)cc3)o2)C(=O)O)cc1	-20.5%	?	-7.1%	2.4%	-1.5%
CCCN(CCC)CC(O)CN(c1ccccc1)S(=O)(=O)c1ccc(C)cc1 (stereo not given)	-8.8%	-8.5%	5.1%	-0.3%	7.2%
CN1CCc2c(n(CC(O)CNCc3ccccc3)c3ccccc23)C1=O (stereo not given)	2.4%	-0.8%	0.4%	1.2%	0.7%
Cc1cccc(N2CCc3c2nc2ccc(Br)cc2c3N)c1	15.8µM*[quencher]	28.2µM*	?	-10.2%	3.4%
CSc1cccc(NC(=O)/C=C/c2cccc(Cl)c2)c1	12.6µM*[quencher]	18.5%	?	-7.4%	3.8%
CCn1cc(S(=O)(=O)c2cccc(Cl)c2)c(=O)c2cc(F)c(N3CCN(C)CC3)cc21	-6.7%	-1.2%	-3.2%	1.3%	-0.5%
O=C(Nc1ccc(Cl)c(Cl)c1)C1=Cc2ccccc2OC1	?	?	15.8µM*	-2.2%	-15.1%
Cc1[nH][nH]c(=O)c1C(c1ccc(-c2cccc(Cl)c2)o1)c1c(C)[nH][nH]c1=O	?	.	?	-2.1%	?
Cc1cccc(CCNC(=O)c2c[nH]c3ccc(S(=O)(=O)Nc4ccccc4F)cc3c2=O)c1	?	13.7%	7.08µM*	?	-19.6%
SMILES	Tau fluor cs	Tau fibril ThT	Tau fibril FP	TR SRC2 fluor cs	TRb SRC2 PPI
CC(C)C[C@H](NC(=O)CN(C)C(=O)[C@H](Cc1ccccc1)NC(=O)[C@H](Cc1ccccc1)NC(=O)[C@H](CCC(N)=O)NC(=O)[C@H](CCC(N)=O)NC(=O)[C@@H]1CCCN1C(=O)[C@H](CCCCN)NC(=O)[C@@H]1CCCN1C(=O)[C@@H](N)CCCN=C(N)N)C(=O)N[C@@H](CCS(C)(=O)=O)C(N)=O	.	.	.	-15.7%	1.6%
O=C(Cc1ccc(Br)cc1)c1ccc(O)cc1O	?	-16.9%	-14.6%	-1.8%	10.3%
Nc1cc2nn(-c3ccccc3)nc2cc1Cl	?	3.55µM*	?	-1.1%	0.2%
CCCn1c(/C=C/c2ccco2)nc2ccccc21	7.8%	6.3%	5.7%	3.55µM*[quencher]	-19.5%[53 µM]
COc1cc(-c2nc(Cc3c(F)cccc3Cl)no2)cc(OC)c1OC	15.8µM*[quencher]	?	-13.5%	-15.0%	0.7%
Cc1cc(/C=C(/C#N)c2nc3ccccc3[nH]2)c(C)n1-c1cccc([N+](=O)[O-])c1	?	?	10.6%	-4.3%	-0.8%
COc1ccc(N=C(NN)c2ccc3ccccc3n2)cc1	-10.5%	15.8µM*	-5.3%	0.5%	1.2%
CCN(CC)C(=O)Cn1c(=O)n(Cc2ccc(C(=O)NCCc3ccc(OC)c(OC)c3)cc2)c(=O)c2ccccc21	-9.4%	-6.9%	-1.5%	-0.1%	7.6%
COc1ccc(CCNC(=O)c2ccc3c(c2)N(Cc2c(F)cccc2Cl)C(=O)CS3)cc1OC	-12.7%	-5.1%	5.7%	-1.4%	0.2%
O=C(COc1ccccc1)Nc1cccc(-c2nc3ccccc3[nH]2)c1	?	?	?	-2.0%	6.2%
CCCC(=O)C1=C(c2ccc(C)c(C)c2)N(C(=O)CCC)n2c(CC)nnc2S1	-18.3%	?	-9.4%	-1.0%	4.3%
O=C(O)c1ccc(N/N=C/c2cccc3cccnc23)cc1	-16.9%	.	7.4%	-3.3%	-0.4%
CCN(Cc1cccc(S(=O)(=O)O)c1)c1ccc(C(=C2C=CC(=[N+](CC)Cc3cccc(S(=O)(=O)[O-])c3)C=C2)c2ccccc2)cc1	.	.	.	89.1µM*[quencher]	?
Nc1nn(-c2ccccc2)c(N)c1N=Nc1ccccc1F	?	4.47µM*	5.5%	-2.3%	-1.5%
CCOc1ccc(CNC(=O)C2CCN(c3nnc(-n4c(C)ccc4C)s3)CC2)cc1	-18.4%	?	-9.9%	-3.5%	11.9%
CC(C)CCCCCCc1ccc(OCCOCCO)cc1	.	.	.	1.6%[201 µM]	5.9%[201 µM]
CC(=O)Nc1ccc(/C=C/c2ccc3cccc([N+](=O)[O-])c3n2)cc1	?	.	-9.8%	-5.8%	13.3%
CCn1c(=O)n(-c2ccc3c(c2)OCO3)c2nc(-c3cc(OC)ccc3OC)nc(C(N)=O)c21	0.5%	7.8%	-1.7%	-1.7%	-3.6%
CCC[C@H](NC(C)=O)C(=O)N[C@H]1CC(=O)ONCCCC[C@@H](C(N)=O)NC(=O)[C@H](Cc2c[nH]c3ccccc23)NC(=O)[C@H](CCCN=C(N)N)NC(=O)[C@@H](Cc2ccc3ccccc3c2)NC(=O)[C@H](Cc2cnc[nH]2)NC1=O	.	.	.	-3.1%	-3.4%
Cc1sc2c3ccsc3ccc2[n+]1C	-21.5%	25.1µM*	20µM*	-1.1%	5.2%
N#Cc1c(N2CCCC2)nc(N)c2c(N)nc(N3CCCC3)cc12	12.6µM*[quencher]	?	11.3%	-2.4%	?
CNC(=O)C1CCC(Cn2c(=O)c3sccc3n(CC(=O)N3CCC(C)CC3)c2=O)CC1 (stereo not given)	1.0%	-0.7%	-3.4%	-1.7%	3.3%
CC(C)C(C)(C#N)NC(=O)CSc1nc2scc(-c3ccco3)c2c(=O)n1-c1ccccc1 (stereo not given)	-18.4%	10µM*	7.94µM*	?	?
COc1ccccc1CNS(=O)(=O)c1ccc2c(c1)NC(=O)C(C)C(=O)N2 (stereo not given)	-26.6%	-10.4%	-1.2%	-0.5%	4.6%
